# Chronic BCR inh: qHTS Assay to Find Inhibitors of Chronic Active B-Cell Receptor Signaling; ABC-DLBCL IkBa-CBG/CBR reporter, luminescence ratio, 4 h; Potency, µM (doses to about 46.1 µM), for the others: at the top dose activity change, negative = inhibition, most hits filed as inhibitors; actives 0.05% (n = 340,000); active means well fitted inhibition curve with a large enough effect in the signal ratio, with a control signal flat, not every such curve was filed as active; inconclusive means small, poorly fitted or top-dose-only effect, or effect the other way, or a change in a side signal; the % refers to the signal ratio;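 further: potency means the concentration at half of the fitted maximal effect; plate controls were basal doxycycline-induced cells for no effect and cells given 10 µM MG132 for full effect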
#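 Concentration-response series (up to 46 uM) were applied to TMD8 dual-reporter cells for 4 h at 37C with doxycycline. Green/red ratio, after filter-overlap correction, defined %Activity; red signal alone was normalised to basal cells and zero luminescence.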
# MCF10A rereplic: A quantitative high throughput screen for small molecules that induce DNA re-replication in MCF 10a normal breast cells. MCF 10A DNA re-replication, Hoechst nuclear intensity, 48 h. actives 2.9% (n = 350,000). Potency, µM (highest dose often 46.1 µM), without a hit: at the top dose activity, positive = re-replication, usual class: activators; further: potency means the concentration at half of the fitted maximal effect; % of control where 0% means no effect; nearly all actives have a fitted effect of over 50% in size
# SW480 rerep: A quantitative high throughput screen for small molecules that induce DNA re-replication in SW480 colon adenocarcinoma cells; AID 624297, 2012; actives 1.8% (n = 340,000); SW480 DNA re-replication, Hoechst DNA content imaging, 48 h; Potency, µM (highest dose often 46.1 µM), inactives show top-dose re-replication activation, actives largely listed as activators; further: potency means the concentration at half of the fitted maximal effect; % of control where 0% means no effect; nearly all actives have a fitted effect of over 55% in size
#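 Per well, 250 cells were exposed to pinned compound for 48 hr. Nuclear DNA was visualised with Hoechst (40 min, 37 C) and total object intensity recorded by fluorescence scanning.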
# DT40 TDP1 no CPT: qHTS for Inhibitors of human tyrosyl-DNA phosphodiesterase 1 (TDP1): qHTS in cells in absence of CPT | actives 15% (n = 420,000) | AID 686978, 2013 | DT40 Tdp1-/- hTDP1 cells, no CPT, ATP luminescence, 48 h | Potency, µM (highest dose often 46.2 µM), for the others: at the highest dose activity change, negative = growth inhibition, hits mostly inhibitors; further: potency means the concentration at half of the fitted maximal effect; on the % scale 0 is the no-effect control and ±100 the full control effect; nearly all actives have a fitted effect of over 55% in size
#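 Chicken DT40 Tdp1-/- cells stably complemented with human TDP1 were seeded at 400 cells/well with DMSO in place of 20 nM camptothecin. After compound pinning, cells grew at least 48 hr at 37 °C; viability read by CellTiter-Glo luminescence.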
# DT40 TDP1 CPT: qHTS for Inhibitors of human tyrosyl-DNA phosphodiesterase 1 (TDP1): qHTS in cells in presence of CPT | actives 12% (n = 420,000) | chicken DT40 Tdp1-/-;hTDP1 cells + 20 nM CPT, ATP luminescence, 48 h | Potency, µM (highest dose often 46.2 µM), for inactives: at the top dose activity change, negative = growth inhibition, actives largely listed as inhibitors; further: potency means the concentration at half of the fitted maximal effect; on the % scale 0 is the no-effect control and ±100 the full control effect; nearly all actives have a fitted effect of over 55% in size
#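 Chicken DT40 Tdp1-/- cells stably complemented with human TDP1 were seeded at 400 cells/well in medium containing 20 nM camptothecin, exposed to pin-transferred compounds, and grown at 37 °C for at least 48 hr. Viability was read as ATP luminescence.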
# IL1B secr inh: qHTS for Inhibitors of Inflammasome Signaling: IL-1-beta AlphaLISA Primary Screen. activity change, % at 57.5 µM. actives 4.7% (n = 360,000). THP-1 LPS/ATP IL-1B secretion, AlphaLISA, 16 h; hits give low values. AID 743279, 2014; in the data active means activity change below about -50%; inconclusive means mostly about -30% to -49%; further: on the % scale 0 is the no-effect control and ±100 the full control effect
#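 Secreted IL-1B measured by AlphaLISA bead assay after 16 h compound exposure of THP-1 cells; compounds (final up to 57.5 uM) added 1 h before LPS (250 ng/mL) and ATP (1.25 mM) stimulation; lower signal means less secretion.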
# * marks the source's active call; other numbers are inactive results; ? = inconclusive; · = no result given. Hits are enriched below; roughly 19% of the tested compounds scored in any of these assays. Unless noted, the call rests on the fitted dose curve; in most records, active means well fitted curve in the direction sought with a large enough effect; inconclusive means small, poorly fitted or top-dose-only effect, or another doubt; inactive means no such curve, though single readings can be large; an effect the other way counts as inactive or inconclusive.
SMILES,Chronic BCR inh,MCF10A rereplic,SW480 rerep,DT40 TDP1 no CPT,DT40 TDP1 CPT,IL1B secr inh
CCN(CC)S(=O)(=O)c1ccc(N2CCCCC2)c(NC(=O)C2CCN(C(=O)c3ccc(F)cc3)CC2)c1,?,-5.6%,-64.6%,23.1µM*,?,?
CC1CN(C(=O)CCC(=O)NCc2ccccc2Cl)c2ccccc2S1 (centres undefined),-8.7%,-3.9%,-1.9%,-19.7%,-26.5%,-11.4
C=C(C)COc1ccc(-c2nc(N)ncc2-c2ccc(Cl)cc2)c(O)c1,?,?,-12.6%,?,23.1µM*,?
CCO[C@@H]1OC(C(=O)N2CCN(Cc3ccc4c(c3)OCO4)CC2)=C[C@H](c2ccc(C(F)(F)F)cc2)[C@H]1CCCO,4.4%,-0.9%,-13.2%,20.6µM*,16.4µM*,-60.1*
CCN1CCN(CCCNC(=O)c2cnn(-c3ccc(OC)cc3)c2C2CCN(C(=O)OC(C)(C)C)CC2)CC1,·,·,·,-21.1%,-25.3%,·
CC(Nc1ccc(-c2nc(-c3cccnc3)no2)cc1[N+](=O)[O-])c1ccccc1 (centres undefined),·,·,·,9.8%,-5.3%,·
Cc1ccc2nc(-c3ccc(F)cc3)c(NC(C)(C)CC(C)(C)C)n2c1,·,·,·,8.2µM*,16.4µM*,·
COC(=O)Cn1cnc2sc3c(c2c1=O)CCCC3,0.6%,1.3%,-7.2%,-28.2%,10.6%,-1.3
Cc1nc2cncnc2n(Cc2ccccc2Cl)c1=O,·,·,·,-1.5%,-16.4%,·
CCN/N=C(\Cc1nc2ccccc2[nH]1)c1ccccc1,?,20.6µM*,16.3%,-14.2%,8.2%,2.5
CCN(CC)S(=O)(=O)c1ccc(N2CCN(c3ccccc3OC)CC2)c(N)c1,-2.3%,24.5%,20.4%,7.31µM*,9.2µM*,-26.3
COC(=O)N1CCC2(CC1)CN(c1ccncc1)C2,·,·,·,?,-16.1%,·
CCNc1ncc2nc(-c3ccc(OC)cc3)c(=O)n(-c3ccc(OC)cc3)c2n1,·,·,·,0.0326µM*,?,·
CSc1nc(N)nc(SCC(=O)Nc2ccc(Cl)cc2)c1C#N,13.9%,0.5%,-4.4%,20.6µM*,?,-77.7*
Nc1nc(N)nc(-c2ccc(Cl)c(Cl)c2)n1,?,26.1%,17.5%,11.6µM*,20.6µM*,-29.8
Cc1ccc(C)c(N2CCN(C(=O)CCCCCn3c(=O)[nH]c4ccccc4c3=O)CC2)c1,-9.2%,·,·,?,?,·
O=C(COc1ccc2ccccc2c1)Nc1ccc2c3c(cccc13)CC2,9.7%,20.6µM*,-9.1%,-15.0%,?,6.5
COC(=O)COc1cccc(NC(=O)c2cccs2)c1,?,-2.3%,-0.6%,-9.9%,-8.5%,-52.6*
OCC1OC(n2cnc3ncccc32)C(O)C1O (centres undefined),·,·,·,6.51µM*,7.31µM*,16.1
COc1ccc(N2C(=O)CC(NNC(=O)c3cc(C)oc3C)C2=O)cc1 (centres undefined),?,2.59µM*,5.6%,10.3%,4.6%,-3.3
